# Reference: PubChem BioAssay AID504651 (National Center for Advancing Translational Sciences (NCATS), 2011)
# In all, about 360,000 compounds went through this assay and about 130 (0.036%) were called active. The sample holds actives, similar compounds and a random draw of the others, so the mix is not that of the screen. Rule as the data show it: active = potentiation above about 30%; inactive = the rest.
# Target: D(1A) dopamine receptor (Homo sapiens) (UniProt P21728)
# Assay: Potentiators of Human D1 Dopamine Receptor: qHTS; also: 0% is about no effect
# Details: HEK293 TREx D1 cells, calcium flux, dopamine EC20 potentiation; at 10 µM; hits give high values
# Chain of D(1A) dopamine receptor (Homo sapiens) (P21728 whole entry, looked up): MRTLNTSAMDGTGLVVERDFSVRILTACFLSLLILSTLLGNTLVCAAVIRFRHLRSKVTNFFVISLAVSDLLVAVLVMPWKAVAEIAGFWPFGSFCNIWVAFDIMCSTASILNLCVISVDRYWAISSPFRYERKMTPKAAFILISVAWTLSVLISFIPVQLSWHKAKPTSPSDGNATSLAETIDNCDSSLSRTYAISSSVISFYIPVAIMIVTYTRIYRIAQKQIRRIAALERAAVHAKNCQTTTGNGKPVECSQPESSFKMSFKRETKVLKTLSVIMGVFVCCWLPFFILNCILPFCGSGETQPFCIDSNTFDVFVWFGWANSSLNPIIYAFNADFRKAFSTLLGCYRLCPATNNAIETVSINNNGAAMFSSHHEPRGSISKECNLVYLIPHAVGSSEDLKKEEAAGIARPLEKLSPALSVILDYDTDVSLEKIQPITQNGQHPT
row,Compound,potentiation
1,Cc1cccc(NC(=O)C2CCCN2S(=O)(=O)c2cccc3nsnc23)c1C (stereo not given),-2.95% (inactive)
2,CCN1C(=O)c2ccccc2S(=O)c2ccc(C(=O)NCc3ccc(F)cc3)cc21 (stereo not given),3% (inactive)
3,Cc1ccc(-c2nc(SCc3ccc(Br)cc3)n3[nH]c(=O)cc3n2)cc1,-0.15% (inactive)
4,CC(=O)c1ccc(NC(=O)CSc2nnc(NC(=O)Nc3ccccc3)s2)cc1,4.75% (inactive)
5,Cc1ccc(CNC(=O)Cn2c(=O)ccc3cc(S(=O)(=O)N4CCCC4)ccc32)cc1,-0.25% (inactive)
6,COc1ccccc1N1CCN(CCCNC(=O)c2cnn(-c3ccccc3Cl)c2C2CCN(C(=O)OC(C)(C)C)CC2)CC1,-8.55% (inactive)
7,CCCCCn1c(=O)[nH]c2cc(C(=O)Nc3cc(C)cc(C)c3)ccc2c1=O,1.1% (inactive)
8,Cc1ccc(CCNC(=O)Cn2c(-c3cccs3)cc3cc(F)ccc32)cc1,-3.65% (inactive)
9,Oc1ccc(Cl)cc1C1C=C(c2ccc3c(c2)OCO3)NC(c2ccc(F)c(Br)c2)N1 (stereo not given),1.65% (inactive)
10,COc1ccc(CCNc2nc(-c3ccc(F)cc3)cc(C(F)(F)F)n2)cc1OC,3.1% (inactive)
11,O=c1n(Cc2cccc(C(F)(F)F)c2)c2ccccc2c2nc(-c3ccccc3)nn12,0.85% (inactive)
12,Cc1ccc(NC(=O)c2oc3ccc(S(=O)(=O)N4CCCCC4)cc3c2C)cc1Cl,3.15% (inactive)
13,CCOc1ccc(-c2cc3nc(C4CCN(C(=O)OC(C)(C)C)CC4)c(C(=O)Nc4ccc(C(=O)OC)cc4)cn3n2)cc1,-0.6% (inactive)
14,COc1ccc(Cl)cc1NC(=O)CCn1c(=O)c2cccn2c2ccccc21,-4.3% (inactive)
15,CN(C(=O)c1ccc2c(c1)N(Cc1cccc(Cl)c1)C(=O)c1ccccc1S2=O)C1CCCCC1 (stereo not given),0.2% (inactive)
16,CN1C(=O)/C(=C\c2ccc(-c3ccccc3)o2)SC1=S,39.7% (active)
17,CCc1ccc(S(=O)(=O)c2nnn3c2nc(N2CCN(CC)CC2)c2sccc23)cc1,1.1% (inactive)
18,CCc1ccccc1NC(=O)c1ccc2nc(CCc3ccccc3)oc2c1,1% (inactive)
19,O=C(Cn1cc(SCc2cccc(Cl)c2)c2ccccc21)N1CCCCC1,-2.05% (inactive)
20,Cc1nc2ccn(Cc3cccs3)c(=O)c2cc1C(=O)NCc1ccc(Cl)cc1,-6.65% (inactive)
21,COc1cccc(CNC(=O)c2ccc3c(c2)N(Cc2ccc(C(F)(F)F)cc2)C(=O)c2ccccc2S3)c1OC,-5.65% (inactive)
22,CC(C)NC(=O)NC(=O)CSc1nnc(-c2ccccc2F)n1N,35% (active)
23,Cc1oc2ncnc(N3CCOCC3)c2c1C(=O)NCCc1ccccc1,2.6% (inactive)
24,Cc1noc(C)c1-c1ccc2ncnc(NCc3ccc(F)c(F)c3)c2c1,-4.15% (inactive)
25,COc1ccc(N2CCN(C(=O)c3c(C)oc4nc(C)nc(N5CCCC5)c34)CC2)cc1,-1.55% (inactive)

row,Compound,potentiation
1,Cc1cc(C)cc(NC(=O)c2cnc3sc(N4CCCC4)nn3c2=O)c1,-4.45% (inactive)
2,NS(=O)(=O)c1ccc(-c2ccc(/C=C3\SC(=O)NC3=O)o2)cc1,0.85% (inactive)
3,COc1cc(-c2cc3n(C)c(C)c(CCC(=O)Nc4ccc(F)cc4)c(=O)n3n2)cc(OC)c1OC,0.6% (inactive)
4,O=[S+]([O-])(c1ccc2c(c1)OCCO2)N1CCN([S+](=O)([O-])c2c(Cl)cc(Cl)cc2Br)CC1,-3.2% (inactive)
5,Cc1c(Cl)cccc1NC(=O)c1noc2c1CCCC2,2.2% (inactive)
6,COc1cccc(C(=O)NC2CCN(C#N)CC2)c1,-6.95% (inactive)
7,COc1ccccc1N1CCN(C(CNC(=O)C(=O)NCc2ccc(C)cc2)c2cccnc2)CC1 (stereo not given),3.55% (inactive)
8,COc1cc(OC)cc(C(=O)N[C@H](C(=O)OCC(=O)NC(C)c2ccccc2)C(C)C)c1 (stereo not given in full),36.6% (active)
9,CC(C)CCN(C(=O)Nc1ccc(Cl)c(Cl)c1)C(C)c1cccs1 (stereo not given),-1.95% (inactive)
10,CCOc1ccccc1NC(=O)Cn1c(=O)n(-c2cccc(C)c2)c(=O)c2c1c1cc(OC)ccc1n2C,3.65% (inactive)
11,O=S(=O)(c1ccc2c(c1)OCCO2)N1CCN(S(=O)(=O)c2cc(F)ccc2F)CC1,-0.7% (inactive)
12,O=C(NCC12CC3CC(CC(C3)C1)C2)c1cc2nc(-c3ccccc3)cc(C(F)(F)F)n2n1,0.55% (inactive)
13,O=C(CC1N=C2c3ccccc3N=C(SCc3ccc(F)cc3)N2C1=O)NCc1cccs1 (stereo not given),-0.25% (inactive)
14,COc1cccc(NC(=O)N(Cc2cn(C)c3ccccc23)C2CCCCCC2)c1,1.8% (inactive)
15,CCn1c2ccccc2c2nnc(SCC(=O)O)nc21,-1.3% (inactive)
16,Cc1ccc(-c2cc(N)n(Cc3cccc(Cl)c3)n2)cc1,-4.4% (inactive)
17,O=C(CNC(=O)c1ccc(Cl)cc1Cl)OC(C(=O)Nc1cc(C(F)(F)F)ccc1Cl)c1ccccc1 (stereo not given),-4% (inactive)
18,Cn1nnnc1SCCCNCc1cccc(OCc2ccc(Cl)cc2)c1,0.9% (inactive)
19,CCOc1ccccc1C(=O)NC1(C(F)(F)F)NC(=O)N(CCc2ccc(OC)c(OC)c2)C1=O (stereo not given),-3.95% (inactive)
20,CC1=C(c2ccc(C)c(C)c2)S(=O)(=O)NC1=NCc1ccccc1Cl,-1.4% (inactive)
21,O=C(COc1ccc(Cl)cc1)N(Cc1ccco1)Cc1ccco1,1.05% (inactive)
22,CCOc1ccccc1NC(=O)COc1ccc(S(=O)(=O)N2CCCC2)cc1,-4.6% (inactive)
23,CCOC(=O)c1cccc(NC(=O)c2cc(CN3CCCC3)on2)c1,-7.25% (inactive)
24,O=C(CSc1nc2nccnc2c(=O)n1CCc1c[nH]c2ccccc12)Nc1ccccc1F,-3.65% (inactive)
25,COc1cc2c(cc1OC)C(c1cccc([N+](=O)[O-])c1)=NCC2,-1.3% (inactive)
